A selection: hits, their analogues and other compounds. The true share with any hit is near 2.7%.
KDM5B inhibitor: Primary screen for KDM5B Histone Demethylases FDH-coupled qHTS | Potency, µM (highest dose often 57.7 µM), most hits filed as inhibitors | KDM5B demethylase, FDH-coupled NADH fluorescence (FDH is formaldehyde dehydrogenase) | actives 2.6% (n = 220,000) | Lysine-specific demethylase 5B (Homo sapiens), Q9UGL1; active = well fitted inhibition curve with a large enough effect; inconclusive = small, poorly fitted or top-dose-only effect; inactive = no such curve, though single readings can be large or run the other way; also: nearly all actives have a fitted effect of over 70% in size
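Inhibition is measured as reduced NADH fluorescence generation from FDH coupling to formaldehyde release. Truncated KDM5BΔAP at 200 nM final acts on H3K4me3 peptide (12.5 µM in substrate mix) in pH 7.5 HEPES buffer with Tween-20, 30 min, room temperature.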
IP6K1 inhibitor: Primary qHTS assay for small molecule inhibitors of Inositol hexaphosphate kinase 1 (IP6K1); AID 1645851, 2021; Inositol hexakisphosphate kinase 1 (Homo sapiens), Q92551; IP6K1 kinase, ADP-Glo luminescence, 2 h; active compounds read low; activity change, % (series mostly up to about 58 µM); actives 0.81% (n = 140,000); in the data active = activity change below about -25%
Target sequence (Q92551 whole entry, looked up): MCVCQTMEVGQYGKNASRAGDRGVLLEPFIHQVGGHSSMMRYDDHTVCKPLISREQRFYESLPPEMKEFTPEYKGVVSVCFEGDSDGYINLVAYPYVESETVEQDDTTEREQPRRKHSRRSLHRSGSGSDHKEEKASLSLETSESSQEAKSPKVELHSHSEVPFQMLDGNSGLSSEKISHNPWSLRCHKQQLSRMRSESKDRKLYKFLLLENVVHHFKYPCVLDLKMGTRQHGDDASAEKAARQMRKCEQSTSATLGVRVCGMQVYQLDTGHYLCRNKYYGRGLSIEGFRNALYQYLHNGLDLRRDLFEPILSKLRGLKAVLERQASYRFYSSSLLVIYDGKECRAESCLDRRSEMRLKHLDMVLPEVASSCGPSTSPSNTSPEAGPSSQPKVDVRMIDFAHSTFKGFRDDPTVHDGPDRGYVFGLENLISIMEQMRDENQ
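ADP-Glo luminescence measures ADP made by human IP6K1 during a 2 h RT reaction with ATP/IP6 (mix at 1.3 mM/130 uM); top library doses 57.5 and 19.1 uM final.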
Numbers stand for hits; – = inactive; ? = inconclusive; · = no result shown; ! = not active in a repeat.

SMILES	KDM5B inhibitor	IP6K1 inhibitor
O=C(NCc1cccc(F)c1)c1nc2c(o1)CCN(Cc1cccc(Cl)c1)CC2	35.5µM	–
CCn1cc(-c2ccc(F)cc2)cc1C(=O)N1CCCCCC1	–	–
O=C(c1cn(-c2ccccc2)nn1)N1CCOC(c2ccc(F)cc2)C1 (stereo unspecified)	?	–
OCC1CCCN1Cc1ccccc1 (stereo unspecified)	–	·
COc1ccc(-c2nc(C3CC(=O)N(c4ccc(F)cc4)C3)no2)cc1F (stereo unspecified)	–	–
CN(C(=O)COC(=O)c1csc(NCc2ccccc2)n1)c1ccccc1	–	·
COCCN1C[C@H]2COc3cc(OC)ccc3[C@H]2N(C(=O)c2ccccc2OC)CCC1=O	·	–
Cc1ncc(CO)c(CN2CCCCC23Cc2ccccc2CNC3=O)c1O (stereo unspecified)	–	–
Cc1ccc(-c2cccc(CN3CCCC3C(=O)N3CCN(c4ncccn4)CC3)c2)cc1Cl (stereo unspecified)	·	–
COc1cc2c(cc1-c1cccc(C(F)(F)F)c1)OCC(C)(C)CC2CO (stereo unspecified)	·	–
COc1ccc(-c2ccc(C(=O)N3CCC(NC(=O)c4cccc(Cl)c4)CC3)cc2)nn1	·	–
CC1(C)CC(Nc2nccc(C(F)(F)F)n2)CC(C)(C)N1	–	·
CC1(CNc2ccccc2)COc2ccc(C(=O)NCCOc3ccccc3)cc2N1 (stereo unspecified)	28µM	–
Cc1ccoc1-c1nc2ccncc2[nH]1	32µM!	–
CC(C)c1ccc(CCNC(=S)Nc2ccc(Cl)cc2Cl)cc1	–	·
O=C(NCc1ccccc1)c1cc2cc(Br)ccc2[nH]1	–	·
CCCn1nccc1C(=O)NCc1cccnc1-n1cnc2ccccc21	–	–
O=C(NCc1ccc(N2CCOCC2)cc1)c1cc2c(s1)CN(C1CC1)C2	11µM	–
CSc1ccc(-c2cccc(CN3CCC(NC(=O)Nc4ccc(Cl)cc4)CC3)c2)cc1	·	–
Cc1ccc(Nc2ccnc(N3CCC(C(=O)NCCCc4ccccc4)CC3)n2)cc1	·	–
O=C1COc2ccc(-c3ccc4c(c3)OCO4)nc2CN1Cc1ccc(C(F)(F)F)cc1	31.6µM	–
CCCN(Cc1cc2ccc(C)cc2[nH]c1=O)S(C)(=O)=O	–	·
O=C1C=C(NCC23CC4CC(CC(C4)C2)C3)C2(CCCCC2)O1	–	·
COc1ccc(-c2ccnc(N[C@H]3CO[C@H]4[C@@H]3OC[C@@H]4NC(=O)NCc3ccccc3)n2)cc1	25.1µM	–
Cc1noc(NC(=O)c2ccc(Br)o2)n1	–	·
SMILES	KDM5B inhibitor	IP6K1 inhibitor
O=C1CCCC2=C1C(c1cccc(Oc3ccccc3)c1)c1c([nH]n(-c3ccccc3)c1=O)N2 (stereo unspecified)	–	·
COc1ccccc1-c1cccc(CN2CCCC(C(=O)NCc3cccnc3)C2)c1 (stereo unspecified)	·	–
O=C1CC2(CCN(C(=O)C3CCCN(C(=O)c4ccc(C(F)(F)F)cc4)C3)CC2)Oc2ccccc2N1 (stereo unspecified)	·	–
CC(C)N1CC[C@H](c2nc3ccc(C#N)cc3[nH]2)C1	?	–
CC(C)CNC(=O)c1cc(-c2ccc(F)cc2)c2nncn2n1	·	–
CCCNC(=O)N1CC[C@@H](CC(=O)O)[C@@H](CC2=NCCc3cc(OC)ccc32)C1	?	–
C=CCN1C[C@H](COCc2ccccc2)Oc2ccncc2[S+]1(=O)[O-]	·	–
COc1cc(OC)c(C(=O)N2CCCC[C@H](N(C)C)C2)cc1OC	–	–
COCC(=O)N1CCN2C(=O)c3cc(-c4ccc5c(c4)OCO5)ccc3NC(=O)[C@H]2C1	?	–
Cc1cc(C)n2nc(C(=O)N3CCN4C(=O)CN(C)C(=O)C4C3)cc2n1 (stereo unspecified)	28µM	–
COc1ccc(Nc2ccnc(N3CCC(C(=O)NCC(F)F)CC3)n2)cc1	·	–
Cc1cn2nc(C(=O)N3CCC(C)CC3)cc2c(N(C)Cc2ccccc2)n1	28µM	–
CNC(=O)C1CCN(C(=O)c2ccc(-c3ncc4cnc(-c5ccccc5)cn34)cc2)CC1	22.4µM	–
O=C(CN1CCCC1)N[C@H]1CC[C@H](Nc2nccc(-c3cccnc3)n2)C1	?	–
COc1ccc(-n2cc(-c3ccnc(NCCC4CCCN4C)n3)cn2)cc1 (stereo unspecified)	28µM	–
COc1ncc(-c2ccc3ncn(-c4ccc(F)cc4F)c(=O)c3n2)cn1	39.8µM	–
CCN(Cc1ccccc1)C(=O)Nc1ccc2c(C)cc(=O)oc2c1	–	·
O=C(c1ccc(-c2ccc(N3CCSCC3)nc2)cc1)N1CCOCC1	22µM	–
Cc1ccc(-c2ccc3nnc(CNC(=O)c4cc(F)ccc4Cl)n3n2)cc1	13µM	–
COc1ccc(C2C(C(=O)Nc3ccc(C)cc3)=C(C)Nc3nc4ccccc4n32)cc1OC (stereo unspecified)	–	·
O=C(CCc1ccnc(N2CCOCC2)c1)N1CCN(C(=O)c2ccco2)CC1	?	–
O=C(O)c1ccc(-c2nnc3ccc(NC(=O)C4CCC4)cn23)cc1	32µM	–
c1coc(-c2cc(CSc3ccc4c(c3)OCCCO4)no2)c1	–	·
COc1ccc(OC)c(C(O)Cn2ccn3nc(-c4cccs4)cc3c2=O)c1 (stereo unspecified)	–	–
O=C(NCc1ccc(C(F)(F)F)cc1)c1cc(Br)cn2ccnc12	14µM	–
SMILES	KDM5B inhibitor	IP6K1 inhibitor
COc1ccc(-c2noc(-c3cc(-c4ccco4)n[nH]3)n2)cc1	–	·
Cc1cc(=O)oc2cc(OCC(=O)N(C)C)c(Cl)cc12	–	·
COc1cc2c(cc1OC)C(C[C@H]1CN(C(=O)Nc3ccc(F)cc3)CC[C@H]1CC(=O)O)=NCC2	28µM	–
Cc1ccc(Nc2nc(N)c(C(=O)c3ccccc3Cl)s2)c(C)c1	–	·
O=C(NCc1ccccc1Cl)c1ccc2nnc(-c3ccc(OC(F)(F)F)cc3)n2c1	·	–
Cn1c(=O)c2c(nc(SCC(=O)O)n2Cc2cccc(Cl)c2)n(C)c1=O	–	·
COc1cc(OC)c(C(=O)N[C@H]2COC[C@H]2Cc2cc(C)no2)cc1OC	20µM	–
O=C(Nc1ccc2ncnc(N3CCCCC3)c2c1)c1ccsc1	–	–
O=C(c1cc(Br)cn2ccnc12)N1CCC(N2CCNC2=O)CC1	?	–
CC(C)c1noc(-c2ccn3c(CNC(=O)c4ccco4)nnc3c2)n1	28µM	–
Cn1ccc(C(=O)NCc2nnc3n2C(C(=O)NCC2CC2)CC3)n1 (stereo unspecified)	100µM	–
Cc1cc2c(-c3ccc(S(C)(=O)=O)cc3)nc(-c3c(C)noc3C)cc2[nH]1	35µM	–
CC1(COc2cccnc2)COc2ccc(C(=O)NC3CCC(O)CC3)cc2N1 (stereo unspecified)	35µM	–
CC(C)CCN1CCCCCCNC(=O)[C@@H]2CCC[C@@H]21	10µM	–
Cc1ccccc1NC(=O)CCc1ccnc(N2CCCC2)c1	28.2µM	–

High-throughput results as filed in PubChem BioAssay.
